The record followed here is PubChem BioAssay (NCATS).

The structures appear in SMILES notation. Inconclusive results are not listed. Values without a mark were called inactive. Calls follow the shape of the dose curve; as a rule, active = well fitted cell-killing curve with a large enough effect; inconclusive = small, poorly fitted or top-dose-only effect; inactive = flat fitted curve, though single readings scatter.

This experiment can be described thus: Cell Viability - LYMP2-012 (AID 982).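 Also: cellular ATP by luciferase luminescence where a drop means cytotoxicity; cells exposed to compound for one day before reading; 0% = DMSO only and full loss = 92 µM tetraoctylammonium bromide; nearly all actives have a fitted effect of over 55% in size.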 The following applies: LYMP2-012 lymphoblastoid cell viability qHTS; series mostly up to 92.2 µM; activity change, negative = cytotoxicity: at the top concentration. The text has this: NIH Chemical Genomics Center [NCGC]
NIH Molecular Libraries Screening Centers Network [MLSCN]
National Institutes of Environmental Health Sciences [NIEHS]
National Toxicology Program [NTP]
We have developed a 1536-well cell-based assay for quantitative high throughput screening (qHTS) against a number of cell lines to determine in vitro cytotoxicity of small molecules. This particular assay uses a human lymphoblastoid cell line (LYMP2-012) purchased from Coriell Institute for Medical Research.
NCGC Assay Protocol Summary:
The CellTiter-Glo luminescent cell viability assay (Promega) is a homogeneous method to measure the number of viable cells in culture. The end point readout of this assay is based on quantitation of intracellular ATP, an indicator of metabolic activity, using the luciferase reaction. Luciferase catalyzes the oxidation of beetle Luciferin to oxyluciferin and light in the presence of ATP. The luminescent signal is proportional to amount of ATP present.
Using the CellTiter-Glo luminescent cell viability assay, the amount of cellular ATP was measured in the lymphoblastoid cell line with complete culture medium following compound treatment for 24 hours. The assay was performed in opaque white Kalypsys 1536-well plates. In the screen, tetraoctylammonium bromide was used as positive control. Library compounds were measured for their ability to cause acute toxicity in the cell line, as reflected by a decrease in intracellular ATP levels, in a concentration-dependent manner. […] AC50 values were determined from concentration-response data modeled with the standard Hill equation.
qHTS protocol for CellTiter Glo lymphoblastoid cellular assay
[Step] [Parameter] [Value] [Description]
1. Reagent; 5 uL; 2500 lymphoblastoid cells/well
2. Time; 5 hr; 37 C incubation
4. Controls; 23 nL; Tetraoctylammonium bromide 6.4pM to 92 uM
5. Time; 24 hr; 37 C incubation
6. Reagent; 5 uL; CellTiter Glo reagent
7. Time; 30 min; Room Temperature
8. Detection; Luminescence; Viewlux plate reader
Keywords: cell viability, cytotoxicity, lymphoblastoid cell line, luminescence, NTPHTS, NTPHTS_NCGC, NIEHS, DSSTox, MLSMR, MLSCN, NIH Roadmap, qHTS, NCGC
On the technique in general: In qHTS, concentration-response curves come from the screen itself.
For `O=C(O)CBr`, the “activity change, negative = cytotoxicity” value was -0.657%.

As to `Cc1coc2c1CCC(C)C2` (stereo not given), the “activity change, negative = cytotoxicity” value was -4.36%.

For the compound `Cc1ccc(N)c(C)c1`, the “activity change, negative = cytotoxicity” value is -6.06%.

For the compound `Cl/C=C/CCl`, the “activity change, negative = cytotoxicity” value was -5.51%.

For the compound `C(CCOCC1CO1)COCC1CO1` (stereo not given), the “activity change, negative = cytotoxicity” value is -12.9%.

Consider `Cc1cccc(C)c1N`, for which the “activity change, negative = cytotoxicity” value is -2.02%.

For the compound `C=CC=O`, the “activity change, negative = cytotoxicity” value was -5.14%.

With `Nc1ccc([N+](=O)[O-])cc1N`, the “activity change, negative = cytotoxicity” value is -8.45%.

Turning to `CCCN(CCC)c1c([N+](=O)[O-])cc(C(F)(F)F)cc1[N+](=O)[O-]`, the “activity change, negative = cytotoxicity” value was 7.33%.

`Nc1cccc(Cl)c1`: the “activity change, negative = cytotoxicity” value is -0.911%.

For `S=c1[nH]c2ccccc2[nH]1`, the “activity change, negative = cytotoxicity” value was -8.88%.

As to `BrCC(Br)C1CCC(Br)C(Br)C1` (stereo not given), the “activity change, negative = cytotoxicity” value is 4.3%.

Regarding `CC(C)CON=O`, the “activity change, negative = cytotoxicity” value was 6.14%.

In the case of `Brc1cccc(-c2ccccc2)c1`, the “activity change, negative = cytotoxicity” value is 8.15%.

As to `ClCCBr`, the “activity change, negative = cytotoxicity” value was -20.5%.

Take `Cc1cc(-c2cc(C)c(N)c(C)c2)cc(C)c1N`: the “activity change, negative = cytotoxicity” value is -2.12%.

For `O=C(O)C(Cl)(Cl)Br`, the “activity change, negative = cytotoxicity” value was -1.9%.

With `Nc1ccc(Cc2ccc(N)c(Cl)c2)cc1Cl`, the “activity change, negative = cytotoxicity” value was 4.15%.

Consider `COC(=O)Nc1cccc(OC(=O)Nc2cccc(C)c2)c1`, for which the “activity change, negative = cytotoxicity” value was -2.51%.

Turning to `Cc1ccc([N+](=O)[O-])cc1`, the “activity change, negative = cytotoxicity” value was -14.8%.

For `c1ccoc1`, the “activity change, negative = cytotoxicity” value is 0.713%.

Regarding `CC(C)[C@]12CC(=O)[C@H](C)[C@H]1C2`, the “activity change, negative = cytotoxicity” value is 0.408%.

In the case of `Oc1ccc(Cl)c(Cl)c1`, the “activity change, negative = cytotoxicity” value is 7.43%.

Turning to `c1ccc2c(c1)CCNC2`, the “activity change, negative = cytotoxicity” value is -10%.

For `CCCCCCCCCCCOC(=O)c1ccccc1C(=O)OCCCCCCCCCCC`, the “activity change, negative = cytotoxicity” value was -4.65%.

Turning to `CCBr`, the “activity change, negative = cytotoxicity” value is 1.22%.

With `Nc1ccc(Oc2ccc(N)cc2)cc1`, the “activity change, negative = cytotoxicity” value is -4.46%.

`COc1ccccc1N`: the “activity change, negative = cytotoxicity” value was -15.5%.

As to `Nc1ccc(-c2ccccc2)cc1`, the “activity change, negative = cytotoxicity” value is 1.57%.

Take `C1CC2OC2CC1C1CO1` (stereo not given): the “activity change, negative = cytotoxicity” value is -1.42%.

As for `Brc1ccc(Oc2ccc(Br)cc2Br)c(Br)c1`, the “activity change, negative = cytotoxicity” value was -5.3%.

`Cc1cc(N=Nc2ccccc2C)ccc1N`: the “activity change, negative = cytotoxicity” value was -14.4%.

Turning to `ClCC(Cl)CCl`, the “activity change, negative = cytotoxicity” value was 6.96%.

On to `CCCCOCC1CO1` (stereo not given), for which the “activity change, negative = cytotoxicity” value is -24.3%.

Regarding `O=Cc1ccc(Cl)cc1Cl`, the “activity change, negative = cytotoxicity” value was 6.16%.

On to `N#CC(O)c1ccccc1` (stereo not given), for which the “activity change, negative = cytotoxicity” value was 25.6%.

With `C=C(C)CCl`, the “activity change, negative = cytotoxicity” value is -2%.

Consider `ClCc1ccccn1`, for which the “activity change, negative = cytotoxicity” value is 3.44%.

Turning to `O=c1ccc(=O)[nH][nH]1`, the “activity change, negative = cytotoxicity” value was -5.26%.

Turning to `O=C(O)c1cccc(Cl)c1`, the “activity change, negative = cytotoxicity” value was 9.83%.
